This is an account of results in PubChem BioAssay AID2685 (National Center for Advancing Translational Sciences (NCATS), 2010).

Molecules are shown by their SMILES. The campaign covered roughly 320,000 compounds. About 2,100 (0.66%) were called active. About 53% were inconclusive and are not listed. This is one part of a sample in which actives are shown more often than they occur. Calls follow the shape of the dose curve; as a rule, active = well fitted inhibition curve with a large enough effect in the signal ratio, with a control signal flat (not every such curve was filed as active); inconclusive = small, poorly fitted or top-dose-only effect, or effect the other way, or a change in a side signal; inactive = flat fitted curve, though single readings scatter; the % refers to the signal ratio.
Potency is read from the fitted curve at half-maximal effect.

This experiment is described as follows: qHTS Assay for Lipid Storage Modulators in Drosophila S3 Cells.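 As to cell number change: cells counted by Cell Tracker Red CMTPX staining in the red channel.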 Particulars: BODIPY lipid droplet fluorescence, 18-24 h, cells fed with added oleic acid; cell number change: measured here: cell count max response; series mostly up to 46.1 µM. The method in brief: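 Drosophila S3 cells loaded with oleic acid (400 uM, as added) and compounds at several concentrations; lipid droplets imaged by 488-nm laser-scanning cytometry, 500–530 nm intensity and object ratio to cell channel. Percent activity normalized to 20 uM Triacsin C.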
On the technique in general: qHTS replaces the single test concentration by a dilution series.
As to `CCS(=O)(=O)c1ncc(Cl)c(C(=O)Nc2ccc(S(=O)(=O)N3CCC(C)CC3)cc2)n1`, the Potency was 1.3 µM (active) and the cell number change is -22.6%.

As to `Cc1ccc2c(c1)S/C(=C/c1ccc[n+](CCO)c1)N2C`, the Potency result is “inactive” and the cell number change was 5.41%.

Regarding `O=C(O)c1ccc(-n2nnnc2SCc2ccccc2)cc1`, the Potency entry was “inactive” and the cell number change worked out at 17.8%.

In the case of `CCC(C)NC(=O)CSc1c2c(nc3ccccc13)CCCC2` (centres undefined), the Potency result was “inactive” and the cell number change came out at -7.84%.

Take `COc1cc(/C=C(/C#N)C(=O)NCc2ccccc2)cc(OC)c1OC`: the Potency result was “inactive” and the cell number change was -27.2%.

In the case of `CCN(CC)C(=O)CC(c1ccc(F)cc1)c1ccco1` (centres undefined), the Potency result is “inactive” and the cell number change is -17.4%.

Regarding `Cc1ccc(C2C(C#N)=C(N)N(c3ncn[nH]3)C3=C2C(=O)CC(C)(C)C3)cc1` (centres undefined), the Potency result was “inactive”.

Take `CC1(C)CC(N2CCN(C(c3ccccc3)c3ccccc3)CC2)=CC(=[N+]2CCCCC2)C1`: the Potency was 2.06 µM (active) and the cell number change is -24.2%.

Regarding `CC(=O)Nc1ccc(SC(C)C(=O)NC(N)=O)cc1` (centres undefined), the Potency was 29.1 µM (active) and the cell number change was -18.8%.

Consider `COc1cccc(-c2ccc3c(c2)S(=O)(=O)c2cccc(C(=O)O)c2C3=O)c1OC`, for which the Potency is 0.651 µM (active).

In the case of `COc1ccc(CN(CC(=O)NC2CCCC2)C(=O)CCC(=O)Nc2nc(C)cs2)cc1`, the Potency was 4.61 µM (active) and the cell number change was 2.99%.

For `COc1ccc(N(CC(=O)NCCSC2CCCCC2)S(=O)(=O)c2ccccc2)cc1OC`, the Potency result is “inactive” and the cell number change was -12.6%.

Regarding `COc1ccc(-n2nc(C(=O)NCC(=O)NCCCN3CCOCC3)c3ccccc3c2=O)cc1`, the Potency result was “inactive” and the cell number change is -8.11%.

As to `CCSc1nc(=S)n(CC)c(C)c1C(C)=O`, the Potency entry was “inactive” and the cell number change was 11%.

`CCCc1nnc(NC(=O)CSc2nc3ccccc3[nH]2)s1`: the Potency entry was “inactive” and the cell number change is -1.76%.

As for `Cc1cc(C(F)(F)F)c2c(N)c(C(=O)NC3CC3)sc2n1`, the Potency was 17.8 µM (active) and the cell number change came to -6.29%.

For `O=C(Nc1ccc(F)cc1)N1CCCCCC1`, the Potency entry was “inactive” and the cell number change is 7.77%.

Take `CCOc1ccc(-n2ccc(=O)c(C(=O)Nc3ccc(S(=O)(=O)Nc4nccs4)cc3)n2)cc1`: the Potency entry is “inactive” and the cell number change is -6.87%.

For `CCCCCCCn1c(=N)n(CC(O)c2ccco2)c2ccccc21` (centres undefined), the Potency entry was “inactive” and the cell number change is -4.47%.

Turning to `CCN1CCCC(OC(=O)Nc2ccccc2)C1` (centres undefined), the Potency result was “inactive” and the cell number change stood at -14.2%.

Turning to `CCSc1nc(-c2ccccc2)c2cc(Cl)ccc2n1`, the Potency entry is “inactive” and the cell number change worked out at -8.68%.

As to `O=C1N=C2N(CCN3CCCCC3)c3ccccc3N2/C1=C\c1ccc([N+](=O)[O-])o1`, the Potency entry was “inactive” and the cell number change is 2.09%.

Regarding `CC(C)(C)c1nc(SCC(=O)Nc2ccc3c(c2)OCCO3)c2ccccc2n1`, the Potency is 18.4 µM (active) and the cell number change was found to be -25.4%.

On to `CC1CCCN(S(=O)(=O)c2ccc(NC(=O)CNC3CCCC3)cc2)C1` (centres undefined), for which the Potency entry was “inactive” and the cell number change was found to be -7.89%.

Take `CCOC(=O)C(=O)NNc1ccc(Cl)cc1`: the Potency entry is “inactive” and the cell number change stood at 0.213%.

Consider `CCOc1ccc(CCNC(=O)c2cc(C)nc3ccccc23)cc1OCC`, for which the Potency result is “inactive” and the cell number change is 1.62%.

In the case of `COc1ccc(OC)c(N=CC2=C(O)CC(C)(C)CC2=O)c1`, the Potency entry was “inactive” and the cell number change amounted to 25.1%.

Consider `O=C(N/N=C/c1ccccc1)c1ccc(NC(=O)c2ccc(F)cc2)cc1`, for which the Potency result was “inactive” and the cell number change was 8.73%.

Regarding `COCC(=O)Nc1ccc(OCc2ccccc2)cc1`, the Potency entry was “inactive” and the cell number change turned out to be 4%.

Turning to `O=C1C(=O)N(CCCN2CCOCC2)C(c2ccc(F)cc2)/C1=C(\O)c1ccc2c(c1)OCCO2` (centres undefined), the Potency entry is “inactive” and the cell number change worked out at -2.36%.

For `CC1CCN(C(=O)C2CCN(c3ncnc4c3nc3n4CCCCC3)CC2)CC1`, the Potency is 3.66 µM (active) and the cell number change was determined as -15%.

For `O=c1c(Cl)c(NCc2ccco2)cnn1C12CC3CC(CC(C3)C1)C2`, the Potency entry was “inactive” and the cell number change is -8.21%.

Consider `Cc1ccccc1S(=O)(=O)Cc1ccc(C(=O)NC2CCCCC2C)o1` (centres undefined), for which the Potency result is “inactive”.

For the compound `CCCCOc1ccc(NS(=O)(=O)c2ccc(-n3cnnn3)cc2)cc1`, the Potency entry is “inactive” and the cell number change is -4.72%.

Consider `COc1ccccc1N1CCN(C(=O)/C=C/c2cccc([N+](=O)[O-])c2)CC1`, for which the Potency result is “inactive” and the cell number change was 9.07%.

Turning to `CC(C)CCNC(=O)CN(Cc1ccccc1)C(=O)CCC(=O)Nc1nccs1`, the Potency entry was “inactive” and the cell number change stood at 2.61%.

Regarding `COc1ccc(OC)c(NC(=O)CC(NCCC2=CCCCC2)C(=O)O)c1` (centres undefined), the Potency is 4.61 µM (active) and the cell number change was 1.58%.

Turning to `Cn1cc(CN2CCCC(CNC(=O)c3ccc4c(c3)OCO4)C2)c2ccccc21` (centres undefined), the Potency entry was “inactive” and the cell number change is -1.43%.

In the case of `N#C/C(=C\c1cccs1)C(=O)Nc1ccccn1`, the Potency entry was “inactive” and the cell number change was 9.59%.

In the case of `O=C1CC(NS(=O)(=O)c2cc(F)ccc2F)CN1c1ccc2c(c1)OCCO2` (centres undefined), the Potency entry is “inactive”.

As to `Cc1cc2c3c(ccc(C)c3n1)N=CN2c1ccccc1`, the Potency result is “inactive”.

Turning to `Cc1ccc(NC(=O)CSc2nnc(-c3ccc(S(=O)(=O)N4CCOCC4)cc3)n2C)cc1`, the Potency entry was “inactive”.

As to `CC(C)(C)c1ccc(-n2ncc3c2CCCC3NC(=O)CCCn2cncn2)cc1` (centres undefined), the Potency entry was “inactive” and the cell number change stood at 14.9%.

Take `Cc1cc(C)c2nc(NC(=O)c3ccc([N+](=O)[O-])o3)sc2c1`: the Potency result was “inactive” and the cell number change came to 8.03%.

Regarding `Cc1ccc(S(=O)(=O)N2CCC(C(=O)OCC(=O)N3CCc4ccccc43)CC2)cc1`, the Potency is 7.31 µM (active) and the cell number change was -18.3%.
